We go through 105 molecules from PubChem BioAssay AID1030 (National Center for Advancing Translational Sciences (NCATS), 2008).

Molecules are shown by their SMILES. About 16,000 (7.3%) of roughly 220,000 compounds were called active. A call without a number means that no potency is given here. About 25% were inconclusive and are not listed. The full list was thinned out, with actives kept by preference. Values without a mark were called inactive. The call rests on the fitted dose curve; in most records, active means well fitted inhibition curve with a large enough effect (not every such curve was filed as active); inconclusive means small, poorly fitted or top-dose-only effect, or another doubt; inactive means no such curve, though single readings can be large or run the other way.
Potency means the concentration at half of the fitted maximal effect.

Sequence of Aldehyde dehydrogenase 1A1 (Homo sapiens) (P00352 whole entry, looked up): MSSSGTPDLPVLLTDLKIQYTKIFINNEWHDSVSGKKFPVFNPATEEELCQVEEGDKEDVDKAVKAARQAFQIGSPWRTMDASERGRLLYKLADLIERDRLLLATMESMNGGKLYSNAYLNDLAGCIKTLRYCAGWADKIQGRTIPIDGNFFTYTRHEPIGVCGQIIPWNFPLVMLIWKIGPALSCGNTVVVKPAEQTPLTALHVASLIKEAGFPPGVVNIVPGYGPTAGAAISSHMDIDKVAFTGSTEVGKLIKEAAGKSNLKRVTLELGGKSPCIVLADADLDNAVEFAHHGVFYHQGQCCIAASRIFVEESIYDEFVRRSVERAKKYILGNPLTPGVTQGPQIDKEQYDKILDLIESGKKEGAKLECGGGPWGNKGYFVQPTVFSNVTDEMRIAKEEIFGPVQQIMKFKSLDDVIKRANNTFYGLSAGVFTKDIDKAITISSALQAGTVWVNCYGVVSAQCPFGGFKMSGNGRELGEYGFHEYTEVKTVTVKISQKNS

This experiment addresses Aldehyde dehydrogenase 1A1 (Homo sapiens) (UniProt P00352). Put plainly: qHTS Assay for Inhibitors of Aldehyde Dehydrogenase 1 (ALDH1A1). The conditions noted are these: Purified ALDH1A1, NADH fluorescence, propionaldehyde substrate; series mostly up to 75.3 µM. For orientation: qHTS replaces the single test concentration by a dilution series.
With `CCOc1ccc(N2C(=O)CN(c3cccc4ccccc34)C2=S)cc1`, the Potency entry was “inactive”.

Consider `Cn1c(=O)c2c(nc(SCCNS(=O)(=O)c3ccccc3)n2C)n(C)c1=O`, for which the Potency result was “inactive”.

For the molecule `C=CCn1c(CCNC(=O)c2ccccc2F)nnc1SCC(=O)Nc1ccc(OC)cc1`, the Potency result was “inactive”.

For the molecule `CC(=C1C(=O)c2ccccc2C1=O)N1CCN(c2ccccn2)CC1`, the Potency is 12.6 µM (active).

Regarding `CCOC(=O)c1ccccc1NC(=S)N1CCC(C(N)=O)CC1`, the Potency entry was “inactive”.

As to `Cc1cccc(CSc2nnc(C)c(=O)n2N)c1`, the Potency entry was “inactive”.

In the case of `Cc1cccc(NC(=S)NCCN(C2CCCCC2)C2CCCC2)c1`, the Potency result is “inactive”.

For `CCn1c2ccccc2c2cc(NC(=O)COC(=O)c3ccccc3Br)ccc21`, the Potency result is “inactive”.

Take `O=C1CSC(c2cccc(F)c2)N1c1ccc(O)cc1` (stereo not given): the Potency result is “inactive”.

Turning to `COc1ccccc1-c1nc(SC)n[nH]1`, the Potency entry was “inactive”.

As for `COC(c1ccccc1)c1nnc(CCC(=O)N2CCN(CCOc3ccccc3)CC2)o1` (stereo not given), the Potency result was “inactive”.

Turning to `Cc1n[nH]c(=O)n1-c1ccc(C(C)C)cc1`, the Potency result is “inactive”.

Consider `O=C1CSC(c2cccc(F)c2)N1c1ccccc1F` (stereo not given), for which the Potency is 14.1 µM (active).

With `Cc1cc(NC(=O)Nc2ccccc2[N+](=O)[O-])no1`, the Potency result was “inactive”.

For the molecule `Cc1cc(C(=O)CC#N)c(C)n1-c1c(C)n(C)n(-c2ccccc2)c1=O`, the Potency entry is “inactive”.

In the case of `COc1ccccc1-c1noc(CSc2nc(C)cc(=O)[nH]2)n1`, the Potency entry was “inactive”.

Consider `COc1cccc(-n2c(=S)[nH]c3c(oc4ccccc43)c2=O)c1`, for which the Potency entry was “inactive”.

As to `OC(c1nnc(-c2ccccc2)o1)c1cccs1` (stereo not given), the Potency entry was “inactive”.

On to `Cc1cc(C)cc(OCC(=O)Nc2nc3ccc([N+](=O)[O-])cc3s2)c1`, for which the Potency result was “inactive”.

For `CC(C)OCCCNC(=S)N1CCC(C(=O)c2ccc3c(c2)OCCO3)CC1`, the Potency entry is “inactive”.

On to `CCN(CC)CC(=O)Nc1sc2c(c1C(=O)c1ccccc1C)CCC2`, for which the Potency result is “inactive”.

As to `N#C/C(=C\c1ccc(O)c(O)c1)C(=O)NCc1ccccc1`, the Potency result was “inactive”.

For `CCCCNC(=O)c1ccccc1NC(=O)c1ccccc1N(C)S(C)(=O)=O`, the Potency was 22.4 µM (active).

As to `CCOC(=O)c1sc(NC(=O)CSc2nc3c(c(=O)n2-c2ccccc2)SCC3)c(C(=O)OCC)c1C`, the Potency result is “inactive”.

On to `Cc1cc(/C=C(/C#N)C(=O)Nc2ccc(Cl)cc2)c(C)n1-c1cccnc1`, for which the Potency entry is “inactive”.

As to `COc1ccc(CN2CCC(c3nc4ccc(Cl)cc4[nH]3)CC2)cc1`, the Potency result was “inactive”.

Regarding `O=C(/C=C/c1c(Cl)cccc1Cl)NCc1ccccc1`, the Potency result was “inactive”.

Regarding `COc1cc(NC(=O)c2cccnc2SC)cc(OC)c1`, the Potency entry is “inactive”.

On to `O=C(N/N=C/c1cc([N+](=O)[O-])ccc1O)/C(=C\c1cccs1)NC(=O)c1ccccc1`, for which the Potency entry is “inactive”.

`COCCn1c(Cc2cccn2C)nnc1SCC(=O)Nc1nccs1`: the Potency entry is “inactive”.

Regarding `CCN(CC)S(=O)(=O)c1ccc(N(C)CCc2ccc(OC)c(OC)c2)nc1`, the Potency entry is “inactive”.

`CC(C)c1ccc(N2CCN(C(=O)c3ccccc3NC(=O)/C=C(\C(=O)O)c3ccccc3)CC2)cc1`: the Potency is 22.4 µM (active).

`O=C(COC(=O)CNS(=O)(=O)c1ccccc1)NC12CC3CC(CC(C3)C1)C2`: the Potency result is “inactive”.

For `CC(=O)Nc1ccn(Cc2c(F)cccc2Cl)n1`, the Potency result was “inactive”.

In the case of `Nn1c(Cc2cccc3ccccc23)nnc1SCC(=O)N1CC(=O)Nc2ccccc21`, the Potency is 17.8 µM (active).

`N/C(=N\OC(=O)c1ccc2c(c1)OCO2)c1ccc(Br)cc1`: the Potency entry was “inactive”.

`COCCN(C(=O)c1ccccc1F)c1c(N)n(Cc2ccccc2)c(=O)[nH]c1=O`: the Potency result was “inactive”.

Regarding `COc1ccccc1-c1nnc(SCC(=O)Nc2cc(C)on2)o1`, the Potency result is “inactive”.

On to `CC/C(=N\NC(=S)NC(C)C)c1ccc(OC(F)F)cc1`, for which the Potency result was “inactive”.

Regarding `COc1cc(C(F)(F)F)c(C(=O)N(C)c2ccc(Cl)cc2)cn1`, the Potency entry was “inactive”.

On to `c1ccc(CCn2nnnc2CN2CCN(C3CCCC3)CC2)cc1`, for which the Potency entry is “inactive”.

As to `O=C(Cl)c1ccccc1[N+](=O)[O-]`, the Potency result was “inactive”.

Take `Nc1nc(SCC(=O)N2CCN(S(=O)(=O)c3ccc(Cl)cc3)CC2)n[nH]1`: the Potency result was “inactive”.

Consider `Cc1ccc(NC(=O)CN2CCCCC2)c2c1CC(C)(C)O2`, for which the Potency result was “inactive”.

On to `CCn1c(CSc2nc(C)cc(C)n2)nnc1SCC(N)=O`, for which the Potency entry is “inactive”.

As for `CCOC(=O)/C=c1\s/c(=C\c2ccc(C#N)cc2)c(=O)n1CC(=O)Nc1cccc(C)c1C`, the Potency result was “inactive”.

In the case of `Cc1ccc(O)c(CNc2nc3ccccc3n2C)c1`, the Potency result was “inactive”.

Take `CC12C(=O)N(c3ccccc3)C(=O)C1C(c1ccccc1)N1CCCN12` (stereo not given): the Potency entry was “inactive”.

`Cc1coc2c(O)cc3c(c12)OC1(N2CCCCC2)C(=O)NCCCC31` (stereo not given): the Potency is 20 µM (active).

With `O=C1OC(/C=C/c2ccccc2)=NC/1=C/c1ccco1`, the Potency was 11.2 µM (active).

Consider `O=C1CSC(=S)N1/N=C/c1ccc(O)c([N+](=O)[O-])c1`, for which the Potency was 1.26 µM (active).

As for `C=CCNC(=O)/C(=C\c1cccc([N+](=O)[O-])c1)NC(=O)c1ccccc1`, the Potency result was “inactive”.

For `CC(C)NC(=S)N1CCN(C(c2ccccc2)c2ccccc2)CC1`, the Potency is 10 µM (active).

Regarding `Cc1cccc(C(=O)Nc2ccc3c(c2)C(=O)N(CC(C)C)C3=O)c1`, the Potency was 2.82 µM (active).

For the molecule `C[C@H]1Cc2c(-c3ccccc3)nc3c(c2CO1)CN(C(=O)C1CC1)CC3`, the activity, negative = inhibition is 8.3% [at 13.5 µM].

For the molecule `CCCCn1c(N)c(N(CC)C(=O)/C=C/c2ccco2)c(=O)[nH]c1=O`, the Potency entry is “inactive”.

In the case of `CCOC(=O)CN(C)Cc1c[nH]c2ccccc12`, the Potency was 22.4 µM (active).

Regarding `CCN(CC)CCN(C(=O)c1cccc([N+](=O)[O-])c1)c1nc2ccc(OC)cc2s1`, the Potency entry is “inactive”.

Consider `O=C(/C=C/Sc1ncn[nH]1)c1ccc(Cl)cc1`, for which the Potency is 8.91 µM (active).

Take `Cc1ccc(Nc2cc(=O)n(C3CCCCC3)c(=O)[nH]2)cc1C`: the Potency is 1 µM (active).

For `O=[N+]([O-])c1ccccc1NCc1ccccc1Cl`, the Potency entry is “inactive”.

In the case of `CC1Cc2ccccc2N1C(=O)CSc1nnc(-c2ccc(S(=O)(=O)N3CCCCC3)cc2)o1` (stereo not given), the Potency result is “inactive”.

`O=C(NCC1CCN(Cc2ccccc2Cl)CC1)Nc1cccc(Cl)c1`: the Potency entry is “inactive”.

Consider `COc1ccc(-c2nn(-c3ccccc3)cc2/C=C\C(=O)N2CCOCC2)cc1[N+](=O)[O-]`, for which the Potency entry was “inactive”.

Regarding `COC(=O)CCCC1=CC2=CC(=O)C(C)(OC(=O)c3cccs3)C(=O)C2=CN1c1cccc(C#N)c1` (stereo not given), the activity, negative = inhibition is 1.29% [at 13.5 µM].

Consider `COc1ccccc1NC(=O)c1ccc(C)s1`, for which the Potency entry was “inactive”.

Regarding `Cc1cc2nc3c(=O)n(Cc4ccccc4)c(=O)[nH]c3nc2cc1N`, the Potency is 12.6 µM (active).

For the molecule `CC(=O)Nc1ccc(NC(=O)CSc2nnc(COc3ccccc3C)n2CC2CCCO2)cc1` (stereo not given), the Potency is 10 µM (active).

For `O=C(COC(=O)Cn1cnc2ccccc2c1=O)NCc1ccccc1Cl`, the Potency result is “inactive”.

Take `CCc1ccc(Nc2nnc(SCC(=O)c3ccc4c(c3)NC(=O)CO4)s2)cc1`: the Potency is 3.55 µM (active).

On to `CCc1cc2c(NC3CCCC3)ncnc2s1`, for which the Potency result was “inactive”.

For the molecule `CSc1ccccc1C(=O)NCc1ccccc1`, the Potency entry was “inactive”.

For the molecule `CC(=O)OC1C([N+]2(C)CCCCC2)C[C@H]2C3CC[C@H]4C[C@H](OC(C)=O)C([N+]5(C)CCCCC5)CC4(C)C3CCC12C` (stereo not given in full), the Potency result was “inactive”.

Turning to `CN(C)/C=C1\C=C(c2ccccc2)OC1=O`, the Potency is 10 µM (active).

As to `COc1ccccc1-n1c(=S)[nH]c2c(sc(=S)n2-c2ccc(C)cc2C)c1=O`, the Potency was 8.91 µM (active).

As for `O=C(CN1C(=O)NC2(CCCCCC2)C1=O)NC1CC1`, the Potency result was “inactive”.

Consider `CC(C)C[C@H](NC(=O)[C@H](O)[C@H](N)Cc1ccccc1)C(=O)O`, for which the Potency entry is “inactive”.

For the molecule `CC(C)N(C(=O)Cn1cc(SCC(=O)N2CCCC2)c2ccccc21)C(C)C`, the Potency entry is “inactive”.

Consider `O=C(CSc1ccc(-c2ccco2)nn1)NCc1ccc2c(c1)OCO2`, for which the Potency was 3.55 µM (active).

In the case of `O=C(CCN1C(=O)COc2ccccc21)NCCCN1CCN(c2ccc(F)cc2)CC1`, the Potency result was “inactive”.

In the case of `O=C(O)c1ccc(Cl)c(S(=O)(=O)Nc2ccccc2Cl)c1`, the Potency result was “inactive”.

Take `Cc1cccc(C2=N/C(=C/c3cccs3)C(=O)O2)c1`: the Potency result was “inactive”.

For the molecule `CCCCCCCC/C=C\CCCCCCCC(=O)OC[C@H](CO)OC(C)=O`, the Potency entry was “inactive”.

`CC(=O)C1C(c2ccc(Cl)cc2)c2c(n[nH]c2C)CC1(C)O` (stereo not given): the Potency entry is “inactive”.

In the case of `O=C(NCC1CCCO1)C1CCN(C2CCN(C(=O)C3CCCCC3)CC2)CC1` (stereo not given), the Potency result is “inactive”.

In the case of `CCC1C/C(=C/c2cccs2)C(=O)/C(=C/c2cccs2)C1` (stereo not given), the Potency result was “inactive”.

Consider `CCOC(=O)CSc1nnc(-c2ccc([N+](=O)[O-])cc2)o1`, for which the Potency entry was “inactive”.

Regarding `COc1ccc([C@H]2[C@H](C(C)=O)N3N=Cc4ccccc4C3C23C(=O)OC(C)(C)OC3=O)cc1` (stereo not given in full), the Potency was 10 µM (active).

In the case of `CCCCN(CC)CCCNC(=O)c1ccc(CSc2nc3ccncc3[nH]2)cc1`, the Potency result is “inactive”.

As to `CC(Nc1oc(-c2ccccc2)nc1-c1ccccc1)c1ccccc1` (stereo not given), the Potency result is “inactive”.

For `COc1cccc2c(N/N=C/c3ccco3)cc(C)nc12`, the Potency result was “inactive”.

Consider `CC(C)(C)NC(=O)c1cc(NC(=O)c2ccco2)cc(NC(=O)c2ccco2)c1`, for which the Potency result is “inactive”.

With `COc1ccc(C(=O)NCC(=O)N/N=C/c2ccc([N+](=O)[O-])s2)cc1OC`, the Potency result was “inactive”.

Consider `CC(Sc1nnnn1C)C(=O)NC(=O)NC1CCCCC1` (stereo not given), for which the Potency result was “inactive”.

Turning to `CCOc1ccc(OCc2cccc(C(=O)N(CC)CC)c2)cc1`, the Potency result is “inactive”.

In the case of `Cc1ccc(-n2c(Cc3cccs3)nnc2SCC(=O)OC(C)C)cc1`, the Potency is 5.62 µM (active).

In the case of `CC(=O)c1cccc(CN2CCC(CO)(Cc3ccccc3)CC2)c1`, the Potency result was “inactive”.

As to `COC(=O)c1c(C(=O)OC)c2n(c1C)CCS2`, the Potency entry was “inactive”.

With `O=C(/C=C/NCc1ccc(F)cc1)c1ccccc1`, the Potency result is “inactive”.

Consider `O=C(c1ccc(Cl)cc1)c1ccc(OCC(O)CN2CCCCC2)cc1` (stereo not given), for which the Potency entry was “inactive”.

Take `Cc1ccc(N=Nc2c(C)[nH]n(-c3ccccc3)c2=O)cc1`: the Potency result was “inactive”.

With `O=C(/C=C/c1ccc(OCc2c(F)cccc2Cl)cc1)N1CCOCC1`, the Potency entry was “inactive”.

For `CC(=O)Nc1nc2ccccc2n1Cc1ccc(C)cc1`, the Potency result is “inactive”.

With `CCCCC(=O)NCc1ccc(F)cc1`, the Potency entry was “inactive”.

In the case of `CCOC(=O)c1cc2c(nc1NC(=S)Nc1ccccc1)CC(C)(CC)OC2` (stereo not given), the Potency is 12.6 µM (active).
